Experimental data as given in PubChem BioAssay (Tox21).
Several values for one entry are separate records, joined by “and”; a condition that tells them apart may be missing. Equal entries are not always repeated. Values without a mark were called inactive. Entries that show only a call come without a potency. Activity calls are given as the source filed them. Unless noted, calls come from the whole dose curve; as a rule, active = well fitted curve in the direction sought with a large enough effect in the repeat runs; inconclusive = weak or mixed curves; inactive = no such curve, though single readings can be large; an effect the other way counts as inactive or inconclusive.

How the values were obtained:
[1] = qHTS assay to identify small molecule antagonists of the glucocorticoid receptor (GR) signaling pathway - cell viability counter screen (AID 720693); note: nearly all actives have a fitted effect of over 55% in size
[2] = qHTS assay for identifying genotoxic compounds that show differential cytotoxicity against isogenic chicken DT40 cell lines with known DNA damage response pathways - wild type cell line (AID 743012); note: nearly all actives have a fitted effect of over 60% in size; note: potency is the fitted concentration of half-maximal effect
How it was run: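 Luminescent ATP viability signal (CellTiter-Glo, 30 min RT) recorded after wild type DT40 cells were incubated with compounds for 40 h at 37 C/5% CO2.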

[3] = qHTS assay for identifying genotoxic compounds that show differential cytotoxicity against isogenic chicken DT40 cell lines with known DNA damage response pathways - Rev3 mutant cell line (AID 743014); note: nearly all actives have a fitted effect of over 55% in size; note: potency is the fitted concentration of half-maximal effect
[4] = qHTS assay for identifying genotoxic compounds that show differential cytotoxicity against isogenic chicken DT40 cell lines with known DNA damage response pathways - Rad54/Ku70 mutant cell line (AID 743015); note: nearly all actives have a fitted effect of over 60% in size; note: potency is the fitted concentration of half-maximal effect
[5] = qHTS assay to identify small molecule antagonists of the androgen receptor (AR) signaling pathway - cell viability counter screen (AID 743033; note: nearly all actives have a fitted effect of over 45% in size; note: potency is the fitted concentration of half-maximal effect)
[6] = qHTS assay to identify small molecule antagonists of the androgen receptor (AR) signaling pathway using the MDA cell line - cell viability counter screen (AID 743041; note: nearly all actives have a fitted effect of over 45% in size)
How it was run: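 Viability read by CellTiter-Fluor fluorescence in the same wells as the antagonist screen, added after 15.5 h of a 16 h, 37C exposure. Human breast carcinoma MDA-kb2 AR-luc cells, compounds co-dosed with agonist R1881.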

[7] = qHTS assay to identify small molecule antagonists of the thyroid receptor (TR) signaling pathway - cell viability counter screen (AID 743064); note: nearly all actives have a fitted effect of over 50% in size; note: potency is the fitted concentration of half-maximal effect
How it was run: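 Rat GH3 pituitary tumor cells stably expressing two TR response elements driving luciferase were plated, rested 4 h, then dosed with library compounds and T3 (1 nM final). After 23.5 h at 37 °C, CellTiter-Fluor was added for 30 min and fluorescence recorded.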

[8] = qHTS assay to identify small molecule antagonists of the thyroid receptor (TR) signaling pathway (AID 743065); note: nearly all actives have a fitted effect of over 55% in size; note: potency is the fitted concentration of half-maximal effect
How it was run: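 Antagonism measured as loss of luciferase signal in GH3 cells stably carrying a TRE-luciferase reporter, co-treated with compound and T3 (1 nM final) for 23.5 h at 37 C. Viability was read in the same well by CellTiter-Fluor.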

[9] = test system: thyroid hormone receptor (rat, GH3 cells); experiment: qHTS assay to identify small molecule agonists of the thyroid receptor (TR) signaling pathway (AID 743066; calls by dose curve)
[10] = target: Estrogen receptor (Homo sapiens) (UniProt P03372); experiment: qHTS assay to identify small molecule antagonists of the estrogen receptor alpha (ER-alpha) signaling pathway (AID 743069; active = well fitted curve in the direction sought with a large enough effect in the signal ratio in the repeat runs, not every such curve was filed as active; inconclusive = weak or mixed curves, or effect the other way; inactive = no such curve, though single readings can be large or run the other way; the % refers to the signal ratio; note: potency is the fitted concentration of half-maximal effect)
Estrogen receptor (Homo sapiens), sequence (P03372 whole entry, looked up): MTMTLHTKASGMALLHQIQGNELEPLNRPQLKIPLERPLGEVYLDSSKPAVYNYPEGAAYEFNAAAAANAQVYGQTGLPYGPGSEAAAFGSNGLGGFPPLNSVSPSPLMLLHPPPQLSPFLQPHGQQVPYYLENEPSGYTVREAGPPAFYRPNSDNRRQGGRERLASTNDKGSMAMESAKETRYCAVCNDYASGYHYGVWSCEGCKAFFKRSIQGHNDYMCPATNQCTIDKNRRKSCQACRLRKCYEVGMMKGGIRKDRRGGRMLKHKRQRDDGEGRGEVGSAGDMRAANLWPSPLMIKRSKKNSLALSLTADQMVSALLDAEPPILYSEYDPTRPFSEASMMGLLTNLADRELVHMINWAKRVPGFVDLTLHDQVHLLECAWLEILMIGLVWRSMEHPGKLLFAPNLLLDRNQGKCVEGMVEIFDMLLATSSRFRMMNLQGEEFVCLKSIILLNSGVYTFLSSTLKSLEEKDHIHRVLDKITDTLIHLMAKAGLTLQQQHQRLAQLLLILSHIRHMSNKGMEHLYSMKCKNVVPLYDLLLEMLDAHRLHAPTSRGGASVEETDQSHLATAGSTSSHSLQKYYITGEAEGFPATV
How it was run: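 Antagonist mode: compounds in DMSO were co-added with 17beta-estradiol to ER-alpha-bla HEK293 cells (2% charcoal-stripped serum) and left 18 h at 37C. Reporter inhibition was measured as FRET fluorescence after 2 h LiveBLAzer substrate at room temperature.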

[11] = target: Estrogen receptor (Homo sapiens) (UniProt P03372); experiment: qHTS assay to identify small molecule agonists of the estrogen receptor alpha (ER-alpha) signaling pathway (AID 743075; calls by dose curve;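 note: HEK293 GripTite cells with ER-alpha and UAS-driven beta-lactamase reporter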; note: potency is the fitted concentration of half-maximal effect)
[12] = qHTS assay to identify small molecule antagonists of the estrogen receptor alpha (ER-alpha) signaling pathway using the BG1 cell line - cell viability counter screen (AID 743081);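 note: compound given together with 17beta-estradiol as the ER stimulus; nearly all actives have a fitted effect of over 45% in size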
Aromatase (Homo sapiens) = Aromatase (Homo sapiens) (UniProt P11511); experiment: qHTS assay to identify aromatase inhibitors (AID 743083); note: nearly all actives have a fitted effect of over 55% in size; note: potency is the fitted concentration of half-maximal effect
Aromatase (Homo sapiens), sequence (P11511 whole entry, looked up): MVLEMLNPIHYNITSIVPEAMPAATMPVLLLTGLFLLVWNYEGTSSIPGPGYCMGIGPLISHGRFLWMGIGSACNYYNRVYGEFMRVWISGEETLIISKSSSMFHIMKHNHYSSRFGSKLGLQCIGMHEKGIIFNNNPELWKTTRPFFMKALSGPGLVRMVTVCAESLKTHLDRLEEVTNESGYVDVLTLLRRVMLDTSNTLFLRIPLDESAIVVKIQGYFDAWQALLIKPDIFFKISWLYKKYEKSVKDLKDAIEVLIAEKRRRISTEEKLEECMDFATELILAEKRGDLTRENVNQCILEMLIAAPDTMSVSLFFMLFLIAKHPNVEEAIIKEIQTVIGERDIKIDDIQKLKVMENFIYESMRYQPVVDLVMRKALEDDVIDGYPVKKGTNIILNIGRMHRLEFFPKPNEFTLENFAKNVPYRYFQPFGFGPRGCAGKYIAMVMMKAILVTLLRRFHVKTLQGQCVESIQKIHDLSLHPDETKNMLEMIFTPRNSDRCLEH

[13] = qHTS assay to identify aromatase inhibitors - cell viability counter screen (AID 743084); note: potency is the fitted concentration of half-maximal effect
[14] = target: Androgen receptor (Homo sapiens) (UniProt P10275); experiment: qHTS assay to identify small molecule antagonists of the androgen receptor (AR) signaling pathway (AID 743035; active = well fitted inhibition curve with a large enough effect in the signal ratio in the repeat runs, not every such curve was filed as active; inconclusive = weak or mixed curves, or effect the other way; inactive = no such curve, though single readings can be large or run the other way; the % refers to the signal ratio; note: potency is the fitted concentration of half-maximal effect)
Androgen receptor (Homo sapiens), sequence (P10275 whole entry, looked up): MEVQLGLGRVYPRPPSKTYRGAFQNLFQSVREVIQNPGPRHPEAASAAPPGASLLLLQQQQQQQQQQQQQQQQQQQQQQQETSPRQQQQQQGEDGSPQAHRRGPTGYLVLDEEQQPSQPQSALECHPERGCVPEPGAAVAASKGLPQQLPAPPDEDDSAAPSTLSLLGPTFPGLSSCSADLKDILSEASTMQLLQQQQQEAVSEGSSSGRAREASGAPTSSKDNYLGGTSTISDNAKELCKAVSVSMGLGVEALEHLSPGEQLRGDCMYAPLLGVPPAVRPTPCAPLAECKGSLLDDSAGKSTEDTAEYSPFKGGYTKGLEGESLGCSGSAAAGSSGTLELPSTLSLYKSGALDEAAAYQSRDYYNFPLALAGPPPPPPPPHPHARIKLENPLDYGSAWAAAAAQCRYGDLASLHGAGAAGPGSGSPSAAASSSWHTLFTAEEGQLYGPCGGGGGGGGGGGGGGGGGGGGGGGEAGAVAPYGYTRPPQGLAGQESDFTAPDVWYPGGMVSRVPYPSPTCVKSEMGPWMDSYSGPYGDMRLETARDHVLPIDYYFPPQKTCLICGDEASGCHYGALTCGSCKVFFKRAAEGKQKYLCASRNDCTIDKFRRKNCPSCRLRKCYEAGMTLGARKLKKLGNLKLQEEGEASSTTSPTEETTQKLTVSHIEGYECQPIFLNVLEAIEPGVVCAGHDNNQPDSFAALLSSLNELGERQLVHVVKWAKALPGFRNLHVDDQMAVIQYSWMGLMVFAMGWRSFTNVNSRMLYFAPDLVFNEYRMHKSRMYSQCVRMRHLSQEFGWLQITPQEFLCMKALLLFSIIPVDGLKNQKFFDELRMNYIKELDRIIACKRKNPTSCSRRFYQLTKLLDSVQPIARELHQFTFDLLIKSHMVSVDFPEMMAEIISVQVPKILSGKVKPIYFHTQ
How it was run: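 Quantitative HTS of the Tox21 10K library used HEK293 AR-UAS-bla cells stimulated with R1881 alongside compound for 16 h at 37C, followed by beta-lactamase FRET detection (LiveBLAzer B/G, 2 h, RT).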

[15] = target: Androgen receptor (Homo sapiens) (UniProt P10275); experiment: qHTS assay to identify small molecule agonists of the androgen receptor (AR) signaling pathway (AID 743036; active = well fitted activation curve with a large enough effect in the signal ratio in the repeat runs, with a control signal flat, not every such curve was filed as active; inconclusive = weak or mixed curves, or effect the other way; inactive = no such curve, though single readings can be large or run the other way; the % refers to the signal ratio)
How it was run: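 Quantitative HTS of the Tox21 10K library in HEK293 cells bearing a stably integrated UAS-controlled beta-lactamase reporter. Compound exposure lasted 16 h at 37C. Reporter activity was detected by FRET substrate fluorescence after 2 h at room temperature.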

[16] = target: Androgen receptor (Homo sapiens) (UniProt P10275); experiment: qHTS assay to identify small molecule agonists of the androgen receptor (AR) signaling pathway using the MDA cell line (AID 743040; note: nearly all actives have a fitted effect of over 20% in size)
How it was run: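 Luciferase agonist assay: 16 h compound exposure at 37C without CO2 in MDA-kb2 AR-luc cells, whose MMTV promoter responds to both AR and GR. Luminescence measured after 30 min room-temperature incubation with ONE-Glo.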

[17] = qHTS assay to identify small molecule antagonists of the estrogen receptor alpha (ER-alpha) signaling pathway - cell viability counter screen (AID 743074; calls by dose curve;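 note: HEK293 cells carrying ER-alpha-UAS-bla reporter stimulated with 17beta-estradiol; nearly all actives have a fitted effect of over 45% in size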)
[18] = target: Estrogen receptor (Homo sapiens) (UniProt P03372); experiment: qHTS assay to identify small molecule agonists of the estrogen receptor alpha (ER-alpha) signaling pathway using the BG1 cell line (AID 743079); settings: BG1Luc4E2 cells, ERE-luciferase agonist, 22 h; note: nearly all actives have a fitted effect of over 20% in size; note: potency is the fitted concentration of half-maximal effect
[19] = qHTS assay to identify small molecule antagonists of the estrogen receptor alpha (ER-alpha) signaling pathway using the BG1 cell line (AID 743080; calls by dose curve;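 note: BG1 cells stimulated with 17beta-estradiol alongside compound; nearly all actives have a fitted effect of over 25% in size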; note: potency is the fitted concentration of half-maximal effect)
How it was run: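 BG1Luc4E2, endogenous ER-alpha, 4xERE-luc; 5 d charcoal-stripped FBS, phenol red free; 24 h plating; cpd + 17beta-estradiol 21.5 h, 37 C/5% CO2; CellTiter-Fluor viability 30 min, then ONE-Glo luciferase 30 min RT.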

CC#Cc1cc(C)nc(Nc2ccccc2)n1
Potency [1]: inactive
Potency [2]: 54.4 µM (active)
Potency [3]: 61.1 µM (active)
Potency [4]: 54.4 µM (active)
Potency [5]: inactive
Potency [6]: inactive
Potency [7]: inactive
Potency [8]: inactive
Potency [9]: inactive
Potency [10]: inactive
Potency [11]: inactive
Potency [12]: inactive
Potency (Aromatase (Homo sapiens)): inactive
Potency [13]: inactive

COP(=O)(O)OC
Potency [1]: inactive
Potency [2]: inactive
Potency [3]: inactive
Potency [4]: inactive
Potency [5]: inactive
Potency [14]: inactive
outcome [15]: inactive
outcome [16]: inactive
Potency [7]: inactive
Potency [8]: inactive
Potency [9]: inactive
Potency [17]: inactive
Potency [11]: inactive
activation ([18]; at 95 µM (top of the series)): -8.98%
Potency [19]: inactive
Potency [12]: inactive
Potency (Aromatase (Homo sapiens)): inactive
Potency [13]: inactive

O=C(NC(O)C(Cl)(Cl)Cl)NC(O)C(Cl)(Cl)Cl (stereo unspecified)
Potency [1]: inactive
Potency [2]: inactive
Potency [3]: inactive
Potency [4]: inactive
Potency [5]: inactive
Potency [6]: inactive
Potency [7]: inactive
Potency [8]: inactive
Potency [9]: inactive
Potency [10]: inactive
Potency [17]: inactive
Potency [11]: inactive
activation ([18]; at 70.3 µM (top of the series)): 4.91%
Potency [19]: inactive
Potency [12]: inactive
Potency (Aromatase (Homo sapiens)): inactive
Potency [13]: inactive

O=C/C=C/c1ccco1
Potency [1]: inactive
Potency [2]: inactive
Potency [3]: inactive
Potency [4]: inactive
Potency [5]: inactive
Potency [14]: inactive
outcome [15]: inactive
outcome [16]: inactive
Potency [7]: inactive
Potency [8]: inactive
Potency [9]: inactive
Potency [10]: inactive
Potency [17]: inactive
Potency [11]: inactive
activation ([18]; at 70.3 µM (top of the series)): 10.7%
Potency [19]: inactive
Potency [12]: inactive
Potency (Aromatase (Homo sapiens)): inactive
Potency [13]: inactive

COc1ccc(C=O)cc1O
Potency [1]: inactive
Potency [2]: inactive
Potency [3]: inactive
Potency [4]: inactive
Potency [5]: inactive
outcome [16]: inactive
Potency [6]: inactive
Potency [7]: inactive
Potency [8]: inactive
Potency [9]: inactive
Potency [10]: inactive
Potency [17]: inactive
Potency [11]: inactive
activation ([18]; at 95 µM (top of the series)): 10.8%
Potency [19]: inactive
Potency [12]: inactive
Potency (Aromatase (Homo sapiens)): inactive
Potency [13]: inactive

Cc1cc(OC(=O)N(C)C)nn1C(=O)N(C)C
Potency [1]: inactive
Potency [2]: inactive
Potency [3]: inactive
Potency [4]: inactive
Potency [5]: inactive
Potency [6]: inactive
Potency [7]: inactive
Potency [8]: inactive
Potency [9]: inactive
Potency [10]: inactive
Potency [11]: inactive
activation ([18]; at 70.3 µM (top of the series)): -8.77%
Potency [19]: inactive
Potency [12]: inactive
Potency (Aromatase (Homo sapiens)): inactive
Potency [13]: inactive

CNC(=O)NC(O)C(Cl)(Cl)Cl (stereo unspecified)
Potency [1]: inactive
Potency [2]: inactive
Potency [3]: inactive
Potency [4]: inactive
Potency [5]: inactive
Potency [14]: inactive
outcome [15]: inactive
outcome [16]: inactive
Potency [6]: inactive
Potency [7]: inactive
Potency [8]: inactive
Potency [9]: inactive
Potency [10]: inactive
Potency [17]: inactive
Potency [11]: inactive
activation ([18]; at 70.3 µM (top of the series)): 2.72%
Potency [19]: inactive
Potency [12]: inactive
Potency (Aromatase (Homo sapiens)): inactive
Potency [13]: inactive

N[C@@H]1C[C@H]1c1ccccc1
Potency [1]: inactive
Potency [2]: inactive
Potency [3]: inactive
Potency [4]: inactive
Potency [5]: inactive
Potency [14]: inactive
outcome [15]: inactive
outcome [16]: inactive
Potency [6]: inactive
Potency [7]: inactive
Potency [8]: inactive
Potency [9]: inactive
Potency [10]: inactive
Potency [17]: inactive
Potency [11]: inactive
activation ([18]; at 70.3 µM (top of the series)): 1.81%
Potency [19]: inactive
Potency [12]: inactive
Potency [13]: inactive

O=c1[nH]oc2c1CCNC2
Potency [1]: inactive
Potency [2]: inactive
Potency [3]: inactive
Potency [4]: inactive
Potency [5]: inactive
Potency [6]: inactive
Potency [7]: inactive
Potency [8]: inactive
Potency [9]: inactive
Potency [17]: inactive
Potency [11]: inactive
activation ([18]; at 70.3 µM (top of the series)): -5.36%
Potency [19]: inactive
Potency [12]: inactive
Potency (Aromatase (Homo sapiens)): inactive
Potency [13]: inactive

C[C@H]1CCCC(=O)CCC/C=C/c2cc(O)cc(O)c2C(=O)O1
Potency [1]: inactive
Potency [2]: 20.9 µM (active) and 20 µM (active)
Potency [3]: 16.6 µM (active) and 22.4 µM (active)
Potency [4]: 16.6 µM (active) and 17.8 µM (active)
Potency [5]: 42.1 µM (active)
Potency [14]: 20.2 µM (active)
outcome [15]: inactive
outcome [16]: inactive
Potency [7]: 23.4 µM (active) and 20 µM (active)
Potency [8]: 23.4 µM (active) and 15.9 µM (active)
Potency [9]: inactive
Potency [10]: 47.2 µM [inconclusive] (active)
Potency [17]: inactive
Potency [11]: 13.3 nM [inconclusive] (active) and 71.5 nM [inconclusive] (active)
activation ([18]; at 32.5 µM (top of the series)): -13.6% (active)
activation ([18]; at 70.3 µM (top of the series)): -34.9% (active)
Potency [19]: 22.4 µM (active)
Potency (Aromatase (Homo sapiens)): 23.4 µM (active)
Potency [13]: 18.6 µM (active)

O=C1CC(=O)NC(=O)N1
Potency [1]: inactive
Potency [2]: inactive
Potency [3]: inactive
Potency [4]: inactive
Potency [5]: inactive
Potency [7]: inactive
Potency [8]: inactive
Potency [9]: inactive
Potency [10]: inactive
Potency [17]: inactive
Potency [11]: inactive
activation ([18]; at 70.3 µM (top of the series)): -4.6%
Potency [19]: inactive
Potency [12]: inactive
Potency (Aromatase (Homo sapiens)): inactive
Potency [13]: inactive

CCC(=O)c1ccc(Cl)cc1
Potency [1]: inactive
Potency [2]: inactive
Potency [3]: inactive
Potency [4]: inactive
Potency [5]: inactive
Potency [7]: inactive
Potency [8]: inactive
Potency [9]: inactive
Potency [17]: inactive
Potency [12]: inactive
Potency (Aromatase (Homo sapiens)): inactive
Potency [13]: inactive

CCN(CCO)CCn1c(Cc2ccccc2)nc2c1c(=O)n(C)c(=O)n2C
Potency [1]: inactive
Potency [2]: inactive
Potency [3]: inactive
Potency [4]: inactive
Potency [5]: inactive
Potency [6]: inactive
Potency [8]: inactive
Potency [9]: inactive
Potency [10]: inactive
Potency [17]: inactive
Potency [11]: inactive
activation ([18]; at 70.3 µM (top of the series)): 6.52%
Potency [19]: inactive
Potency (Aromatase (Homo sapiens)): inactive
Potency [13]: inactive

C=CC=O
Potency [1]: inactive
Potency [2]: inactive
Potency [3]: inactive
Potency [4]: inactive
Potency [5]: inactive
Potency [6]: inactive
Potency [17]: inactive
Potency [12]: inactive
Potency (Aromatase (Homo sapiens)): inactive
Potency [13]: inactive

CCC(C(N)=O)N1CCCC1=O (stereo unspecified)
Potency [1]: inactive
Potency [2]: inactive
Potency [3]: inactive
Potency [4]: inactive
Potency [5]: inactive
Potency [6]: inactive
Potency [8]: inactive
Potency [9]: inactive
Potency [10]: inactive
Potency [17]: inactive
Potency [11]: inactive
Potency [18]: 21.1 µM (active)
Potency [19]: inactive
Potency [12]: inactive
Potency (Aromatase (Homo sapiens)): inactive
Potency [13]: inactive

O=C(Cl)C(Cl)(Cl)Cl
Potency [1]: inactive
Potency [2]: inactive
Potency [3]: inactive
Potency [4]: inactive
Potency [5]: inactive
Potency [6]: inactive
Potency [8]: inactive
Potency [9]: inactive
Potency [10]: inactive
Potency [17]: inactive
Potency [11]: inactive
activation ([18]; at 95 µM (top of the series)): 9.01%
Potency [19]: inactive
Potency [12]: inactive
Potency (Aromatase (Homo sapiens)): inactive
Potency [13]: inactive
